± gives the standard deviation of the averaged measurements.
system: Caenorhabditis elegans N2; test: egg-laying rate relative to DMSO control (serotonin + nicotine background) (fraction of control); higher = more egg-laying; conditions: background: 12.3 mM serotonin + 7.7 mM nicotine; 60 µM; 1 h
Protocol: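 About 20 young-adult wild-type C. elegans (N2) per well in 96-well plates were exposed to 60 uM compound for 1 h at room temperature, either in M9 buffer (to find stimulators) or in 12.3 mM serotonin + 7.7 mM nicotine (NS, to find inhibitors). Eggs per worm per hour were counted by automated imaging and normalised to the mean of proximal DMSO control wells. Values average the primary screen and two retests of the worm-active (wactive) Egl modulators.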

| Compound | egg-laying rate |
| --- | --- |
| CCOc1ccc(/C=C/[N+](=O)[O-])cc1 [wact-385] | 0.313 ± 0.11 |
